Measured values published in paper PMC4336329 (PLoS ONE, 2015).
The whole screen tested about 310,000 compounds, of which about 14,000 (4.5%) showed an effect of 50% or more. The effect is printed as a negative number. The list comes from a sample in which strong results are over-represented; it also holds similar structures and randomly drawn compounds.

What follows are molecules tested against human ether-à-go-go-related gene (hERG) potassium channel (human, UniProt Q12809) (assay: primary screen, population patch clamp on CHO cells stably expressing hERG; higher = less effect of the substance).
Chain of human ether-à-go-go-related gene (hERG) potassium channel (Q12809 whole entry, looked up): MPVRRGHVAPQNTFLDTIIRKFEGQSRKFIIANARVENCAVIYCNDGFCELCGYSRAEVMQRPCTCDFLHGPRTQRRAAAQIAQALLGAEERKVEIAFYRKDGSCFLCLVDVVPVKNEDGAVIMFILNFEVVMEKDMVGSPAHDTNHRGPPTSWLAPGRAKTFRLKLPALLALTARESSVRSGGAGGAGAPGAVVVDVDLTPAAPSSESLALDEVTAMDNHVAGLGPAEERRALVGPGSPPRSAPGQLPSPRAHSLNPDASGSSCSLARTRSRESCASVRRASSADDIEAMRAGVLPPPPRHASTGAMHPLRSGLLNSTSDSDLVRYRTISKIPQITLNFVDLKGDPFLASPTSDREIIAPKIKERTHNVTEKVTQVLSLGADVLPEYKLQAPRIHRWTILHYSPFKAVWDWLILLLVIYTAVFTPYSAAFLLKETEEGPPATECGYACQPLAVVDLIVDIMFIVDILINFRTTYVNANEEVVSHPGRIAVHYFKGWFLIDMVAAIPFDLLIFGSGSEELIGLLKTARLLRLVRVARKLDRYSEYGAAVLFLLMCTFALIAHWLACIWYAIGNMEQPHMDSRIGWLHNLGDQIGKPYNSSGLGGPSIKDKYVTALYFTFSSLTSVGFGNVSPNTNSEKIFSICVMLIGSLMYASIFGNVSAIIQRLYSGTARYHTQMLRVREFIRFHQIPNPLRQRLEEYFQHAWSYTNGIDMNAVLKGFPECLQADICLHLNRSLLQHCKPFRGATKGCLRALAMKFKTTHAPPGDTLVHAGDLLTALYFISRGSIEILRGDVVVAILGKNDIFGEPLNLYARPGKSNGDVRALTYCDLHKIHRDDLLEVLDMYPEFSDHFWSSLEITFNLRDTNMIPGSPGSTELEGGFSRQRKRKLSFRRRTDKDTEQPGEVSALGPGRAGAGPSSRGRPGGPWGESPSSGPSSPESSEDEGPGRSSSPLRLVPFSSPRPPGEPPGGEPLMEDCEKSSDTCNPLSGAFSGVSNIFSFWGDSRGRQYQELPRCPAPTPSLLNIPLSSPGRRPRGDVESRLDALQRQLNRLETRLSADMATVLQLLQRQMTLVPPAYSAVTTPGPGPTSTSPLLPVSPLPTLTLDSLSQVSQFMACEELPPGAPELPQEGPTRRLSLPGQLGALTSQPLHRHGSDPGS
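Note: peak tail current of the secondary pulse compared with the same well before compound.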

Structure (SMILES)	hERG current change (%, negative = inhibition) at 10uM [%]
CCc1ccc(C(=O)/C=C/NCc2ccc(F)cc2)cc1	-4.74
CC(C(=O)Nc1ccccc1-c1ccccc1)N1CCN(Cc2ccccc2)CC1 (centres unmarked)	-72.2
COc1ccc(C(=O)N/C(=C/c2cccnc2)C(=O)N2CCN(C)CC2)cc1OC	11.4
COc1ccc(C(=O)Nc2ccccc2N2CCOCC2)cc1S(=O)(=O)N1CCOCC1	-17.8
O=C1CN(C(=O)c2ccc(Br)o2)C(c2ccccc2)c2cc(Br)ccc2N1 (centres unmarked)	-23.6
NC(=O)c1nnn(-c2nonc2N)c1-c1ccc([N+](=O)[O-])cc1	24.7
CCOC(=O)c1cnc2ccccc2c1NCCO	-34.8
Fc1cccc(CSc2nc3ncccc3[nH]2)c1	4.28
CCCc1oc(C(=O)O)cc1CN1CCOCC1.Cl	8.54
Cc1ccccc1NC(=O)CSc1nnc2ccc(-c3cccnc3)nn12	-33
O=C(Nc1ccnn1C1CCN(Cc2cccc(O)c2)CC1)C1CCCC1	-36.5
CC1C(=O)N2CCCc3cc(S(=O)(=O)N4CCN(c5ccc(F)cc5)CC4)cc1c32 (centres unmarked)	-50.3
COc1ccc(Cl)cc1S(=O)(=O)N1CCCC(C(=O)NCc2ccncc2)C1 (centres unmarked)	-25.7
Cc1cc(C)n(-c2nc(SCC(=O)N3CCCC3)c3c4c(sc3n2)CCCC4)n1	-9.29
Cc1ccc(/C=C/C(=O)N2CCCN(C(=O)/C=C/c3ccc(C)cc3)CC2)cc1	-74.8
CN1CCN(CCOc2cccc(Cl)c2)CC1.Cl	1.19
O=c1cc(CN2CCN(S(=O)(=O)c3ccc4c(c3)OCCO4)CC2)c2ccc(O)cc2o1	-4.32
COc1ccc(C2Oc3ccccc3C3=C2C(c2cccs2)n2ncnc2N3)cc1 (centres unmarked)	-52.1
Fc1ccccc1CN1CCC(Cc2ccccc2)CC1	-24.4
CC1CN(c2ccc([N+](=O)[O-])cc2Cl)CCN1S(C)(=O)=O (centres unmarked)	-47.2
O=C1c2cccc3c([N+](=O)[O-])ccc(c23)C(=O)N1c1ccccn1	7.95
COc1cc(C=Nc2c(C)cc(C)cc2C)ccc1OC(C)=O	10.6

Structure (SMILES)	hERG current change (%, negative = inhibition) at 10uM [%]
Cc1cc(N2CCN(C3CCCCC3)CC2)n2nc(C)nc2n1	-57.7
COc1cc(NC(=O)Cn2cnc(S(=O)(=O)N3CCCCC3)c2)cc(OC)c1OC	14.9
CCN(CC)CCN(C(=O)c1ccc(Br)s1)c1nc2cc3c(cc2s1)OCCO3.Cl	-1.19
O=C(O)C(=O)O.O=S(=O)(c1ccc(F)cc1)N1CCN(CC(O)COc2ccccc2F)CC1 (centres unmarked)	-14.5
CCn1cc(C(=O)O)c(=O)c2cc(F)c(N/N=C/c3ccccc3)cc21	-27.2
CCOCCn1c(CN2CCN(c3ccc(F)cc3)CC2)nc2c1c(=O)n(C)c(=O)n2C	-56.2
Nc1cc(Nc2ccccc2)c2nonc2c1[N+](=O)[O-]	16.3
CCCCn1c(N)c(N(CCC(C)C)C(=O)COC(=O)c2ccccc2)c(=O)[nH]c1=O	3.79
Cl.O=C(NCCN1CCN(c2ccccc2)CC1)c1cccc(Cl)c1	-54.2
CNc1nc(-c2c(C)n(C)c3ccc(OC)cc23)cs1	19.2
COc1ccc(-n2c(COc3ccccc3)nnc2SCc2ccc(C#N)cc2)cc1	-39.4
CN(C)Cc1ccccc1C1(O)c2ccccc2CSc2ccccc21.Cl (centres unmarked)	9.09
CCOc1ccc(NC(=O)c2c(NC(=O)CNCCN3CCOCC3)sc3c2CCC3)cc1	-69.3
Cc1[nH]c2ccccc2c1CCCO	10.7
COCCn1c(C)cc(C(=O)CSc2ccc3ccccc3n2)c1C	-0.727
CC(C)c1ccc(NC(=O)CSc2nc(=O)n(CCN3CCOCC3)c3c2CCC3)cc1	-41.5
O=C(Nc1cccnc1)c1sc(Nc2ccccc2F)nc1-c1ccccc1	20.5
O=C(NCC1CCCO1)c1ccccc1-c1nc(-c2ccc(F)cc2)no1 (centres unmarked)	-31.1
O=c1cc(CNc2cc(C(F)(F)F)cc(C(F)(F)F)c2)nc2sccn12	-6.36
CCCCN(CC)CCNC(=O)c1nn(-c2ccc(OC)cc2)c(=O)c2c1c1ccccc1n2C	0.748
CCOC(=O)/C(=C/c1ccccc1)NC(=O)c1ccco1	-7.55
Cc1cc(C)cc(N/C(N)=N/c2nc(C)cc(C)n2)c1	-50
